Screening results as filed in PubChem BioAssay.
Rows were chosen to be rich in hits. Some 4.5% of all compounds tested hit in one or more screens of this group.
tim10-1 inh: growth inhibitors of tim10-1 mutant yeast, primary screen, luminescence, uHTS | S. cerevisiae tim10-1 ts strain growth, BacTiter-Glo, 24 h | inhibition, % at 20 µM | hit rate 2.2% among 330,000;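 active = inhibition of at least 40%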;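 note: mutant grown at 25 °C; 0% = DMSO wells with yeast and 100% = wells holding no yeast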
tim23-1 inh: growth inhibitors of tim23-1 mutant yeast, primary screen, luminescence, uHTS | S. cerevisiae tim23-1 growth, BacTiter-Glo luminescence, 24 h | inhibition, % at 20 µM | hit rate 1.3% among 330,000;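 active = growth inhibition of the mutant yeast at or above 50%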;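 note: temperature-sensitive mutant grown at 25 °C; plate controls were DMSO-treated mutant yeast for no effect and medium wells lacking yeast for full effect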
TIM10 inh: growth inhibitors of isogenic TIM10 control yeast, primary screen, counter-screen for tim10-1 yeast inhibitor project, luminescence, uHTS; inhibition, % at 10 µM; hit rate 1.4% among 330,000; S. cerevisiae TIM10 strain growth, BacTiter-Glo luminescence, 24 h; AID 463195, 2010;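 active = inhibition of 40% or more at the single tested concentration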;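 note: wild-type TIM10 isogenic control strain grown at permissive 25 °C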
PfHsp90 yeast 2: growth inhibition of PfHsp90-expressing yeast, primary screen, antimalarial PfHsp90 inhibitor project, S. cerevisiae, BacTiter-Glo luminescence, single point, set 2 | BacTiter-Glo ATP, 48 h; yeast lacking PDR1 and PDR3 efflux regulators | inhibition, % at 9.4 µM | hit rate 0.32% among 310,000;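 active = every replicate shows inhibition above about 80%, whatever the replicate mean, limit read from the data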;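 note: 0% = DMSO neutral controls and 100% = 20 µM radicicol positive controls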
SKKanGAS inh: S. pyogenes SKKanGAS growth inhibitors in kanamycin, primary screen, streptokinase expression inhibitor project, SKKanGAS strain, BacTiter-Glo luminescence | 6 h | hit rate 1.3% among 300,000 | inhibition, % at 7.5 µM | AID 1662, 2009;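 active = mean replicate score, as percent of positive control median, at least 50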;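 note: strain carries kanamycin resistance gene driven by streptokinase promoter and grows in 40 µg/ml kanamycin; loss of luminescence reflects streptokinase promoter inhibition or plain growth inhibition; 0% = median of DMSO wells and 100% = positive control at its reference dose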
NALP3 yeast inh: NALP3 inflammasome inhibitors in reconstituted yeast, primary screen, luminescence, uHTS; Yeast reconstituted NLRP3/ASC/caspase-1, beta-gal luminescence, 24 h; hit rate 0.39% among 330,000; inhibition, % at 10 µM;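 active = inhibition of 50% or more; inactive = inhibition below 50%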;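 note: plate controls were induced DMSO wells for no effect and uninduced yeast grown without galactose for full effect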
tim10-1 conf: growth inhibitors of tim10-1 mutant yeast, confirmation, single concentration, luminescence, S. cerevisiae | shares compounds with tim10-1 inh | S. cerevisiae tim10-1 ts strain growth, BacTiter-Glo, 24 h | inhibition, % at 20 µM | hit rate 56% among 7,400 | AID 463213, 2010;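 active = inhibition of yeast growth at or above a set limit in either of two repeat tests at 20 µM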;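 note: tim10-1 mutant grown at permissive 25 °C to find synthetic lethal compounds; 0% = DMSO yeast wells and 100% = medium wells without yeast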
TIM10 conf: growth inhibitors of wild-type TIM10 yeast, confirmation, counter-screen for tim10-1 synthetic lethality project, single concentration, luminescence, S. cerevisiae. shares compounds with TIM10 inh. inhibition, % at 10 µM. hit rate 63% among 4,600. S. cerevisiae tim10 strain growth, BacTiter-Glo luminescence, 24 h;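 active = inhibition of yeast growth at or above a set limit in either of two replicates at 10 µM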;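 note: this counterscreen used the strain with wild-type TIM10; 0% = yeast with DMSO and 100% = medium wells lacking yeast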
The depositor's hits bear a star; u = inconclusive; x = not tested or not shown.

SMILES	tim10-1 inh	tim23-1 inh	TIM10 inh	PfHsp90 yeast 2	SKKanGAS inh	NALP3 yeast inh	tim10-1 conf	TIM10 conf
O=C(COC(=O)CN1C(=O)COc2ccccc21)NC1CCCCC1	3	16	-2	2	-3	-2	x	x
O=C(COC(=O)c1ccc([N+](=O)[O-])s1)NCc1ccc(F)cc1	45*	23	64*	-8	16	18	17	-9
CCOC(=O)/C=C/C(=O)OCC(=O)Nc1cccc(Br)c1	47*	39	51*	21	0	-3	33*	29*
COc1cccc(-n2c(-c3ccccc3)c[nH]c2=S)c1	-9	7	12	-10	-1	35	x	x
COc1ccc(-c2sc(NC(C)=O)nc2-c2ccccc2)cc1	28	33	35	-4	2	9	x	x
CCN1C(=O)/C(=C/N(C(C)=O)c2ccccc2)N(c2ccccc2)C1=S	45*	29	50*	2	4	46	42*	-39
COc1cc(/C=N/NC(=O)C(=O)/C=C2\NC3(CCCC3)Cc3ccccc32)ccc1O	52*	45	47*	-26	21	-10	22	4
OCCN(CCO)c1ccc2ccccc2c1	0	1	8	-6	1	-5	x	x
Cc1cccc(-n2cc(CN(C)Cc3nccn3C)c(-c3cccc(F)c3)n2)c1	43*	46	45*	11	40	4	24	44*
CC1Cc2ccccc2N1C(=S)NC(=O)c1ccc(Cl)cc1Cl (centres undefined)	44*	45	50*	-5	61*	30	46*	-7
O=S(=O)(c1ccc2[nH]c3c(c2c1)CCCC3)N1CCCCC1	40*	49	41*	0	2	6	28	34*
COc1ccc(C(C)=O)cc1Cn1nc(C)c([N+](=O)[O-])c1C	13	18	10	-15	3	8	x	x
CC1C/C(=N\NC(=S)NCc2ccccc2)CC(C)(C)C1 (centres undefined)	58*	48	54*	-1	u	1	48*	45*
COc1ccc(C(CNC(=O)c2ccc(OCc3c(C)noc3C)cc2)N2CCCC2)cc1 (centres undefined)	9	14	3	-31	x	7	x	x
CCOC(=O)C1=CNS(=O)(=O)NC1c1ccc(C)cc1 (centres undefined)	17	36	-4	20	x	x	x	x
CCOc1cc(C(=O)O/N=C(\N)c2ccc([N+](=O)[O-])cc2)cc(OCC)c1OCC	61*	16	46*	-15	5	0	49*	42*
CCc1cc(-c2n[nH]c(=S)n2Cc2ccccc2)cs1	42*	39	44*	-8	3	23	19	41*
Cc1[nH]n(-c2ccc([N+](=O)[O-])cc2)c(=O)c1C=NCC1CCCO1 (centres undefined)	15	9	10	5	-1	5	x	x
Nc1ccc2c(c1)C(=O)c1ccccc1-2	3	19	5	-29	-13	15	x	x
COc1ccc(/C=N\NC(=O)c2ccccc2OC)cc1COc1ccccc1C	12	16	8	9	12	15	x	x
COc1ccc(C(=O)NC(=S)NNC(=O)CNC(=O)C2CCCCC2)cc1	27	-4	16	6	8	10	x	x
O=C(Oc1ccc([N+](=O)[O-])cc1)C1CC(=O)N(c2ccc3c(c2)OCCO3)C1 (centres undefined)	7	15	6	-3	x	-20	x	x
CCN(C(=O)COC(=O)c1nccnc1N)c1cccc2ccccc12	2	10	-2	12	x	16	x	x
OCCN1CCN(C2Cc3cc(Cl)ccc3Sc3ccc(Cl)cc32)CC1 (centres undefined) (tested in a mixture with another compound)	48*	20	43*	-21	11	25	35*	1
Oc1ccc(C(=S)N2CCN(c3cccc(Cl)c3)CC2)cc1	41*	25	54*	-4	x	9	53*	48*
SMILES	tim10-1 inh	tim23-1 inh	TIM10 inh	PfHsp90 yeast 2	SKKanGAS inh	NALP3 yeast inh	tim10-1 conf	TIM10 conf
CCN1CCCC(OC(=O)c2cc(-c3ccccc3Cl)nc3ccccc23)C1 (centres undefined)	48*	12	49*	-4	7	13	33*	37*
CCc1ccc(-c2cn(C3CCCCC3)c(=S)[nH]2)cc1	45*	46	53*	4	18	21	46*	56*
N/C(=N\OC(=O)c1cccnc1)c1ccc(Cl)cc1Cl	44*	41	41*	-2	-19	27	41*	21
CCCCC(CC)C(=O)Nc1ncc([N+](=O)[O-])s1 (centres undefined)	61*	45	49*	-1	-8	6	62*	24
COc1ccc2cc3cc(C(=O)Nc4ccccc4N4CCN(C)CC4)oc3nc2c1	55*	22	44*	8	3	39	44*	-16
Oc1ccccc1/C=N/Nc1cccc2cccnc12	41*	38	50*	x	36	31	37*	35*
COCCn1c(C)cc(C(=O)COC(=O)/C=C/c2c(C)nn(C3CCS(=O)(=O)C3)c2Cl)c1C (centres undefined)	12	17	9	-7	0	-5	x	x
Cc1nnc2n1N=C(c1ccc(F)cc1F)CS2	21	18	4	25	x	-5	x	x
Cc1c(Cl)cccc1NC(=S)N=Nc1c(O)n(CN2CCOCC2)c2ccccc12	59*	40	53*	107*	x	36	49*	30*
COc1ccc(-c2csc(NC(=O)CC(C)C)n2)cc1	10	6	39	5	1	9	x	x
CCc1cccc(N=c2c([N+](=O)[O-])nn(-c3ccc4c(c3)OCCO4)n2O)c1	48*	47	57*	-37	8	-23	31*	42*
Cc1cccc(NC(=O)CSc2nc3nc4c(cc3c(=O)n2-c2ccccc2)CCCC4)c1	29	17	15	-18	21	15	x	x
CCOC(=O)c1sc(NC(=O)CCN2CCCCCC2)c(C(=O)OCC)c1C	61*	10	44*	-2	4	-5	51*	43*
FC(F)(F)c1cccc(NC(=S)Nc2cccc(NC(=S)Nc3cccc(C(F)(F)F)c3)n2)c1	53*	44	48*	18	17	28	33*	32*
CC12CC3CC(C)(C1)CC(C(=O)NC1=NCCS1)(C3)C2	46*	41	49*	3	39	9	28	35*
